In PubChem BioAssay (NCI):
Compounds without any hit were thinned out: in the full panel of roughly 79,000, 15% have a hit. No stated cut-off is given here; in the data, active means growth inhibition above about 70%; inactive means the rest.

Assays:
[1] = NCI Yeast Anticancer Drug Screen. Data for the rad50 strain (AID 155);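 further: 0% = growth of vehicle-only cultures of the same strain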; conditions: S. cerevisiae rad50 strain growth inhibition; at 50.0 µM; hits give high values
Summary of the method: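 Cells are treated with compound, grown, and their growth is then scored against vehicle-only cultures of the same repair-deficient yeast strain.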

[2] = NCI Yeast Anticancer Drug Screen. Data for the mec2-1 strain (AID 157); conditions: S. cerevisiae mec2-1 strain, at 50.0 µM, hits give high values
Summary of the method: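 Test agents were screened against the mec2-1 yeast strain, with defined DNA repair or cell cycle alteration. Growth was scored as inhibition against vehicle-only controls.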

[3] = NCI Yeast Anticancer Drug Screen. Data for the sgs1 mgt1 strain (AID 161);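 further: 0% = growth of cultures given vehicle only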; conditions: S. cerevisiae sgs1 mgt1 strain, at 50.0 µM, hits give high values
Summary of the method: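 Mutant yeast exposed to compound; growth scored against vehicle-only wells.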

[4] = NCI Yeast Anticancer Drug Screen. Data for the cln2 rad14 strain (AID 165);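 further: 0% = growth equal to vehicle treated cultures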; conditions: S. cerevisiae cln2 rad14 strain, at 50.0 µM, hits give high values
Summary of the method: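 Growth of compound-exposed yeast (cln2 rad14 genotype) measured and expressed as inhibition relative to vehicle.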

[5] = NCI Yeast Anticancer Drug Screen. Data for the bub3 strain (AID 167); conditions: S. cerevisiae bub3 mutant strain, at 50.0 µM, hits give high values
Summary of the method: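 Part of a panel of yeast mutants defective in DNA damage repair or cell cycle regulation. Each strain is grown with compound, and inhibition is calculated relative to solvent-treated cultures.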

[6] = NCI Yeast Anticancer Drug Screen. Data for the mlh1 rad18 strain (AID 175); conditions: S. cerevisiae mlh1 rad18 strain growth inhibition; at 50.0 µM; hits give high values
Summary of the method: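 In this whole-cell yeast screen, a strain with altered DNA damage repair is challenged with compound, and its growth is measured against matched vehicle-treated controls.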

Measured: growth inhibition

Cc1ccc(C(=O)/C=C(\C(=O)c2ccccc2)c2ccccc2)cc1C
inactive: [1] 12.5% | [2] 14.8% | [3] 1.85% | [4] 11.7% | [5] 11.3% | [6] 9.65%

CCOC(=O)N1N(C(=O)c2ccccc2)C(=O)CC1(C)C
inactive: [1] -3.15% | [2] 8.2% | [3] 1.5% | [4] -16.1% | [5] -6.8% | [6] -24.2%

COC(=O)C(C)OP(=O)(OC(C)C(=O)OC)OC(C)C(=O)OC (stereo not drawn)
inactive: [1] 0.4% | [2] -3.55% | [3] -4.75% | [4] -4.05% | [5] 15.1% | [6] 2.7%

N#CC(OC(=O)c1cccc(C(=O)OC(C#N)(C(F)(F)F)C(F)(F)F)c1Sc1ccccc1)(C(F)(F)F)C(F)(F)F
inactive: [1] 27% | [2] 13.8% | [3] -10.1% | [4] -7.8% | [5] 7.55% | [6] -1.3%

CC/C(CC(C)CC)=N\O (stereo not drawn)
inactive: [1] -17.4% | [2] -18.2% | [3] -23.4% | [4] 12.5% | [5] -4.55% | [6] -5.75%

Nc1nc(Sc2ccc([N+](=O)[O-])c3nonc23)c2ncn(C3OC(CO)C(O)C3O)c2n1 (stereo not drawn)
inactive: [1] -0.7% | [2] -11.3% | [3] 3% | [4] 26.6% | [5] -6.3% | [6] 11.9%

O=NN(CCCl)C(=O)NCc1ccc[n+]([O-])c1
inactive: [1] 19.7% | [2] 8.6% | [3] -2% | [4] 4.25% | [5] 2.2% | [6] 8.2%

CC(=O)NCCCCCC(=O)O
inactive: [1] 38.9% | [2] 2.45% | [3] 11.9% | [4] 10.7% | [5] -2.65% | [6] 20.7%

CCN(CC)c1ccc(N=Nc2nc(Cl)c(/C=C3\C(=O)c4ccccc4C3=C(C#N)C#N)s2)c(NC(C)=O)c1
inactive: [1] 18% | [2] 5.1% | [3] 14.2% | [4] -38.6% | [5] -12.8% | [6] -17.6%

COC(=O)C1=CN(c2ccccc2)C(=O)C1
inactive: [1] 5.5% | [2] -14.3% | [3] -6.95% | [4] -26.1% | [5] -8.7% | [6] 7.45%

COc1cc(-c2cc(CCC(=O)Nc3ccccc3[N+](=O)[O-])n(-c3ccc([N+](=O)[O-])cc3[N+](=O)[O-])n2)ccc1O
inactive: [1] -5.2% | [2] -5.5% | [3] -42.7% | [4] 31.8% | [5] -4.65% | [6] -27.7%

COC1CC(OC2CCC3(C)C(=CCC4C3C(OC(C)=O)C(OC(=O)CC(C)C)C3(C)C(C(C)=O)CCC43O)C2)OC(C)C1OC1CC(OC)C(OC2CC(OC)C(OC3OC(C)C(O)C(OC)C3O)C(C)O2)C(C)O1 (stereo not drawn)
inactive: [1] 31.3% | [2] 6.55% | [3] 21.4% | [4] 16.9% | [5] -1.9% | [6] -83.5%

N=C1N=Nc2nc(C(C(=O)c3ccc(O)cc3O)c3nc4n(c3O)C(=N)N=N4)c(O)n21 (stereo not drawn)
inactive: [1] 2.35% | [2] -4.3% | [3] 7.15% | [4] -24% | [5] -15.3% | [6] -2.4%

COc1ccc(N2C(=O)CSC2c2c[nH]c3ccccc23)cc1 (stereo not drawn)
inactive: [1] -39.2% | [2] -43.5% | [3] -49.6% | [4] -16.1% | [5] -44% | [6] -47%

Cc1cc(Br)c(NC(=O)c2csnn2)c(Br)c1
inactive: [1] -31% | [2] -13.6% | [3] -13.6% | [4] -26.8% | [5] 2.65% | [6] -11.4%

OC1CC2CCCCC2CC1c1ccccc1 (stereo not drawn)
inactive: [1] 14.1% | [2] 3.1% | [3] -15.3% | [4] -0.05% | [5] 27.4% | [6] 33.5%

Cc1ccc(NC(=S)Nc2cccc(C(F)(F)F)c2)cc1C
inactive: [1] -11.9% | [2] -4.45% | [3] -5.75% | [4] 4.85% | [5] -7.3% | [6] 20.6%

CC1=CC(C)(C)NC(=S)N1c1ccc(O)cc1
inactive: [1] 0% | [2] -14.8% | [3] 11.3% | [4] -24.8% | [5] 6.8% | [6] 15.8%

CNC(=O)CC(=O)NC
inactive: [1] -20.4% | [2] -9.55% | [3] -16.9% | [4] 6.15% | [5] 8.2% | [6] -10.1%

COC(=O)c1nnn(-c2ccc(Cl)cc2C)c1N
inactive: [1] -17.8% | [2] -1.95% | [3] 16.7% | [4] 29.7% | [5] -15.6% | [6] 21.2%

NC(=O)NOCC(N)C(=O)O (stereo not drawn)
inactive: [1] -7.2% | [2] 1.8% | [3] 1.15% | [4] -41.3% | [5] 5.35% | [6] -2.9%

Cc1cccc(C(=O)OCCBr)c1
inactive: [1] 27.1% | [2] 3.95% | [3] 13.7% | [4] -28.4% | [5] 9.9% | [6] 10.9%

CCCOc1cncc(C)n1
inactive: [1] 8% | [2] 19.1% | [3] -3.75% | [4] -3.85% | [5] 13.6% | [6] 9.95%

Cc1ccc(I)cc1
inactive: [1] -59.4% | [2] -32.6% | [3] -33.9% | [4] -7.5% | [5] -2.9% | [6] -19.1%

Cc1cnc2c(N)nc(-c3ccccc3)nc2n1
inactive: [1] 8.55% | [2] -2.1% | [3] -6.9% | [4] -39.4% | [5] -5.15% | [6] -0.45%

CN(C)C1=NC(c2ccccc2)(c2ccccc2)C(=O)N1
inactive: [1] -17.4% | [2] -8.15% | [3] -3.15% | [4] -40.5% | [5] -6.35% | [6] -23.4%

COc1ccccc1NC(=O)N1CCN(c2cccc(C)c2)CC1
inactive: [1] 4.5% | [2] -2.3% | [3] 12.6% | [4] -15.7% | [5] 37.4% | [6] -8.4%

O=C(O)C1C2CCC(O2)C1C(=O)NCc1cccnc1 (stereo not drawn)
inactive: [1] 23.1% | [2] -3.8% | [3] -11.7% | [4] -9.9% | [5] -11% | [6] 2.85%

CCOC(CNCc1ccc(OC)cc1)OCC
inactive: [1] -0.25% | [2] -3.1% | [3] 4% | [4] -2.05% | [5] 22.4% | [6] 7.6%

COCc1c(C)[nH]c2ccc(N(C)C)cc2c1=O
inactive: [1] -6.75% | [2] -3.6% | [3] -14.8% | [4] -42% | [5] -4.9% | [6] -6.55%

NC(=O)c1ccccc1NC(=O)C(=O)C(c1cnc2ccc([N+](=O)[O-])cc2n1)[N+](=O)[O-] (stereo not drawn)
inactive: [1] 9.7% | [2] -1.1% | [3] 19.6% | [4] 12.9% | [5] 5.85% | [6] 28.8%

O=C(NO)c1cc(O)c(O)c(O)c1
inactive: [1] -14.5% | [2] 1.75% | [3] -16.7% | [4] -11.6% | [5] -5.75% | [6] -25.4%

CCOC(=O)/C(C#N)=C/c1ccc([N+](=O)[O-])cc1
inactive: [1] 19.2% | [2] -2.75% | [3] 14.5% | [4] -5.6% | [5] 0.35% | [6] 8.4%

O=P(NC1CCCCC1)(NC1CCCCC1)c1ccccc1
inactive: [1] -10.9% | [2] 13.2% | [3] -5.1% | [4] 18.3% | [5] 13.6% | [6] 1.25%

CSc1cc(/C=C/c2ccccc2)ccc1[N+](=O)[O-]
inactive: [1] 1.65% | [2] 0.95% | [3] 4.95% | [4] 15% | [5] 14.3% | [6] 4.45%

COc1ccc(N2C(=O)OC3(CCN(Cc4ccccc4)CC3)C2=O)cc1
inactive: [1] -1.55% | [2] 13.2% | [3] 7.7% | [4] 8.25% | [5] 8% | [6] 16.4%

Cc1[nH]c2ccccc2c1C(=O)Cc1ccc(Cl)cc1Cl
inactive: [1] -3.6% | [2] 31.8% | [3] 32.2% | [4] -4.35% | [5] 23.8% | [6] 33.4%

Cn1cc(-n2[nH]c(=O)n(-c3ccccc3)c2=O)c(=O)n(C)c1=O
inactive: [1] -50% | [2] 8.2% | [3] -1.1% | [4] -21.3% | [5] 16.1% | [6] 13.3%
